# Measurements from the supplement of paper PMC4466140.
# Experiments:
# Assay in all cases: SPOT peptide array binding signal intensity (averaged, normalized) (arbitrary units (background-subtracted, floor 0; scale differs between SH3 domains)); higher = stronger binding of the SH3 domain to the peptide
# AgAbp1 = biological target: AgAbp1
# Protocol: (§1)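 GST-tagged SH3 domains from S. cerevisiae (Sc), A. gossypii (Ag), C. albicans (Ca) and S. pombe (Sp) were incubated at 10 ug/ml overnight at 4 C on cellulose SPOT membranes carrying 292 synthetic 15-mer peptides mined from the S. cerevisiae proteome (cysteines replaced by serines). Binding was detected with anti-GST antibody, HRP secondary and chemiluminescence, quantified with Genespotter, and reported as normalized spot intensities averaged over biological replicates.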
# AgBbc1 = biological target: AgBbc1
# Protocol: as §1
# AgBem1-D1 = biological target: AgBem1-D1
# Protocol: as §1
# AgBzz1-D1 = biological target: AgBzz1-D1
# Protocol: as §1
# AgBzz1-D2 = biological target: AgBzz1-D2
# Protocol: as §1
# AgCyk3 = biological target: AgCyk3
# Protocol: as §1
# AgFus1 = biological target: AgFus1
# Protocol: as §1
# AgHof1 = biological target: AgHof1
# Protocol: as §1
# AgHse1 = biological target: AgHse1
# Protocol: as §1
# AgLsb1 = biological target: AgLsb1
# Protocol: as §1
# AgLsb4 = biological target: AgLsb4
# Protocol: as §1
# AgMyo5 = biological target: AgMyo5
# Protocol: as §1
# AgNbp2 = biological target: AgNbp2
# Protocol: as §1
# AgRvs167 = biological target: AgRvs167
# Protocol: as §1
# AgSho1 = biological target: AgSho1
# Protocol: as §1
# AgSla1-D1-D2 = biological target: AgSla1-D1-D2
# Protocol: as §1
# AgSla1-D3 = biological target: AgSla1-D3
# Protocol: as §1
# CaAbp1-D1 = biological target: CaAbp1-D1
# Protocol: as §1
# CaAbp1-D2 = biological target: CaAbp1-D2
# Protocol: as §1
# CaBbc1 = biological target: CaBbc1
# Protocol: as §1
# CaBem1-D1 = biological target: CaBem1-D1
# Protocol: as §1
# CaBzz1-D1 = biological target: CaBzz1-D1
# Protocol: as §1
# CaBzz1-D2 = biological target: CaBzz1-D2
# Protocol: as §1
# CaCyk3 = biological target: CaCyk3
# Protocol: as §1
# CaFus1 = biological target: CaFus1
# Protocol: as §1
# CaHof1 = biological target: CaHof1
# Protocol: as §1
# CaHse1 = biological target: CaHse1
# Protocol: as §1
# CaLsb1 = biological target: CaLsb1
# Protocol: as §1
# CaLsb4 = biological target: CaLsb4
# Protocol: as §1
# CaMyo5 = biological target: CaMyo5
# Protocol: as §1
# CaNbp2 = biological target: CaNbp2
# Protocol: as §1
# CaRvs167 = biological target: CaRvs167
# Protocol: as §1
# CaRvs167-3 = biological target: CaRvs167-3
# Protocol: as §1
# CaSho1 = biological target: CaSho1
# Protocol: as §1
# CaSla1-D1-D2 = biological target: CaSla1-D1-D2
# Protocol: as §1
# CaSla1-D3 = biological target: CaSla1-D3
# Protocol: as §1
# ScAbp1 = biological target: ScAbp1
# Protocol: as §1
# ScBbc1 = biological target: ScBbc1
# Protocol: as §1
# ScBem1-D1 = biological target: ScBem1-D1
# Protocol: as §1
# ScBzz1-D1 = biological target: ScBzz1-D1
# Protocol: as §1
# ScBzz1-D2 = biological target: ScBzz1-D2
# Protocol: as §1
# ScCyk3 = biological target: ScCyk3
# Protocol: as §1
# ScFus1 = biological target: ScFus1
# Protocol: as §1
# ScHof1 = biological target: ScHof1
# Protocol: as §1
# ScHse1 = biological target: ScHse1
# Protocol: as §1
# ScLsb1 = biological target: ScLsb1
# Protocol: as §1
# ScLsb2 = biological target: ScLsb2
# Protocol: as §1
# ScLsb3 = biological target: ScLsb3
# Protocol: as §1
# ScLsb4 = biological target: ScLsb4
# Protocol: as §1
# ScMyo3 = biological target: ScMyo3
# Protocol: as §1
# ScMyo5 = biological target: ScMyo5
# Protocol: as §1
# ScNbp2 = biological target: ScNbp2
# Protocol: as §1
# ScPex13 = biological target: ScPex13
# Protocol: as §1
# ScRvs167 = biological target: ScRvs167
# Protocol: as §1
# ScSho1 = biological target: ScSho1
# Protocol: as §1
# ScSla1-D1-D2 = biological target: ScSla1-D1-D2
# Protocol: as §1
# ScSla1-D3 = biological target: ScSla1-D3
# Protocol: as §1
# SpAbp1-D1 = biological target: SpAbp1-D1
# Protocol: as §1
# SpBbc1 = biological target: SpBbc1
# Protocol: as §1
# SpBzz1-D1 = biological target: SpBzz1-D1
# Protocol: as §1
binder,measurement,setting,value
RRRRRPHRIERPLSN,SPOT peptide array binding signal intensity,AgAbp1,25
same,SPOT peptide array binding signal intensity,AgBbc1,170
same,SPOT peptide array binding signal intensity,AgBem1-D1,136
same,SPOT peptide array binding signal intensity,AgBzz1-D1,33
same,SPOT peptide array binding signal intensity,AgBzz1-D2,43
same,SPOT peptide array binding signal intensity,AgCyk3,33
same,SPOT peptide array binding signal intensity,AgFus1,322
same,SPOT peptide array binding signal intensity,AgHof1,28.5
same,SPOT peptide array binding signal intensity,AgHse1,833
same,SPOT peptide array binding signal intensity,AgLsb1,4.25
same,SPOT peptide array binding signal intensity,AgLsb4,160
same,SPOT peptide array binding signal intensity,AgMyo5,2.25
same,SPOT peptide array binding signal intensity,AgNbp2,72
same,SPOT peptide array binding signal intensity,AgRvs167,3.17
same,SPOT peptide array binding signal intensity,AgSho1,37.5
same,SPOT peptide array binding signal intensity,AgSla1-D1-D2,354
same,SPOT peptide array binding signal intensity,AgSla1-D3,1
same,SPOT peptide array binding signal intensity,CaAbp1-D1,454
same,SPOT peptide array binding signal intensity,CaAbp1-D2,512
same,SPOT peptide array binding signal intensity,CaBbc1,300
same,SPOT peptide array binding signal intensity,CaBem1-D1,53.5
same,SPOT peptide array binding signal intensity,CaBzz1-D1,96
same,SPOT peptide array binding signal intensity,CaBzz1-D2,34
same,SPOT peptide array binding signal intensity,CaCyk3,147
same,SPOT peptide array binding signal intensity,CaFus1,525
same,SPOT peptide array binding signal intensity,CaHof1,≤ 0
same,SPOT peptide array binding signal intensity,CaHse1,30.5
same,SPOT peptide array binding signal intensity,CaLsb1,1.5
same,SPOT peptide array binding signal intensity,CaLsb4,108
same,SPOT peptide array binding signal intensity,CaMyo5,2
same,SPOT peptide array binding signal intensity,CaNbp2,394
same,SPOT peptide array binding signal intensity,CaRvs167,12
same,SPOT peptide array binding signal intensity,CaRvs167-3,104
same,SPOT peptide array binding signal intensity,CaSho1,674
same,SPOT peptide array binding signal intensity,CaSla1-D1-D2,27
same,SPOT peptide array binding signal intensity,CaSla1-D3,3.5
same,SPOT peptide array binding signal intensity,ScAbp1,16
same,SPOT peptide array binding signal intensity,ScBbc1,124
same,SPOT peptide array binding signal intensity,ScBem1-D1,98
same,SPOT peptide array binding signal intensity,ScBzz1-D1,7.5
same,SPOT peptide array binding signal intensity,ScBzz1-D2,15
same,SPOT peptide array binding signal intensity,ScCyk3,272
same,SPOT peptide array binding signal intensity,ScFus1,396
same,SPOT peptide array binding signal intensity,ScHof1,≤ 0
same,SPOT peptide array binding signal intensity,ScHse1,1290
same,SPOT peptide array binding signal intensity,ScLsb1,11.2
same,SPOT peptide array binding signal intensity,ScLsb2,6
same,SPOT peptide array binding signal intensity,ScLsb3,690
same,SPOT peptide array binding signal intensity,ScLsb4,7.5
same,SPOT peptide array binding signal intensity,ScMyo3,6.5
same,SPOT peptide array binding signal intensity,ScMyo5,3.25
same,SPOT peptide array binding signal intensity,ScNbp2,437
same,SPOT peptide array binding signal intensity,ScPex13,0.5
same,SPOT peptide array binding signal intensity,ScRvs167,29
same,SPOT peptide array binding signal intensity,ScSho1,430
same,SPOT peptide array binding signal intensity,ScSla1-D1-D2,303
same,SPOT peptide array binding signal intensity,ScSla1-D3,11
same,SPOT peptide array binding signal intensity,SpAbp1-D1,143
same,SPOT peptide array binding signal intensity,SpBbc1,7.25
same,SPOT peptide array binding signal intensity,SpBzz1-D1,91
